10 molecules from PubChem BioAssay (NCI) can be followed below.

The panel holds about 79,000 compounds, 15% with a hit somewhere; the sample as a whole holds those more often. A number with no mark means an inactive call. Active and inactive are the calls of the source. Cut-off read from the data, not from the text of the source: active = growth inhibition above about 70%; inactive = the rest.

Assay [1] is described as follows: NCI Yeast Anticancer Drug Screen. Data for the rad50 strain (AID 155).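 Note: 0% = growth of vehicle-only cultures of the same strain.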 To be noted: S. cerevisiae rad50 strain growth inhibition, active compounds read high. Put shortly:
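Inhibition values express reduced yeast growth in compound-treated cultures relative to vehicle-treated controls.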

Assay [2] in a line: NCI Yeast Anticancer Drug Screen. Data for the mec2-1 strain (AID 157). To be noted: S. cerevisiae mec2-1 strain, active compounds read high. In a few lines:
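Strain: mec2-1 (DNA repair/cell cycle alteration). Compound exposure, then growth measured; inhibition expressed relative to vehicle.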

A short description of assay [3]: NCI Yeast Anticancer Drug Screen. Data for the sgs1 mgt1 strain (AID 161).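 Note: 0% = growth of cultures given vehicle only.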 To be noted: S. cerevisiae sgs1 mgt1 strain, active compounds read high. Put shortly: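 Test agents were incubated with a DNA-repair-mutant yeast strain. Growth was then read and compared against vehicle-treated controls.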
Assay [4] in a line: NCI Yeast Anticancer Drug Screen. Data for the cln2 rad14 strain (AID 165).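 Note: 0% = growth equal to vehicle treated cultures.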 To be noted: S. cerevisiae cln2 rad14 strain, active compounds read high. In a few lines: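 Compounds are applied to the cln2 rad14 yeast strain, and growth is then compared with that of vehicle-treated cultures to give inhibition.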
Assay [5] can be described thus: NCI Yeast Anticancer Drug Screen. Data for the bub3 strain (AID 167). To be noted: S. cerevisiae bub3 mutant strain, active compounds read high. Put shortly:
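Steps: expose the mutant yeast strain to compound; grow alongside vehicle-treated cultures; measure growth; express inhibition against the vehicle cultures.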

Assay [6] is described as follows: NCI Yeast Anticancer Drug Screen. Data for the mlh1 rad18 strain (AID 175). To be noted: S. cerevisiae mlh1 rad18 strain growth inhibition, active compounds read high. Put shortly: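 Read-out is yeast growth inhibition, calculated against vehicle-only controls. The compound was applied to a strain engineered with DNA damage repair alterations.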
[7] abbreviates: at 5.0 µM (retest, dose inferred, filed as 0.5).
Setting [8] is: at 50.0 µM (retest, dose inferred, filed as 5.0).

Take `O=C1C(=O)c2cc([N+](=O)[O-])ccc2-c2ccccc21`: the growth inhibition in assay [1] (setting [7]) is 45%; in assay [1] (setting [8]), 97% (active); in assay [1] (at 50.0 µM) it was 98.7% (active); in assay [2] (setting [7]), 34%; in assay [2] (setting [8]), 97% (active); in assay [2] (at 50.0 µM), 95.8% (active). The growth inhibition was 32% in assay [3] (setting [7]); 95% (active) in assay [3] (setting [8]); 96.2% (active) in assay [3] (at 50.0 µM); 19% in assay [4] (setting [7]); 96% (active) in assay [4] (setting [8]); 96.3% (active) in assay [4] (at 50.0 µM). In addition, the growth inhibition in assay [5] (setting [7]) was 43%; in assay [5] (setting [8]), 89% (active); in assay [5] (at 50.0 µM), 98.1% (active); in assay [6] (setting [7]), 54%; in assay [6] (setting [8]) it was 97% (active); in assay [6] (at 50.0 µM) it was 97.8% (active).

Take `C=C1C(=O)OC2CC3(C)CCCC(C)C3=CC12` (stereo not given): the growth inhibition in assay [1] (setting [7]) was 18%; in assay [1] (setting [8]), 27%; in assay [1] (at 50.0 µM) it was 49.5%; in assay [2] (setting [7]), 10%; in assay [2] (setting [8]) it was 56%; in assay [2] (at 50.0 µM) it was 46.9%. The growth inhibition in assay [3] (setting [7]) is 15%; in assay [3] (setting [8]), 49%; in assay [3] (at 50.0 µM), 80% (active); in assay [4] (setting [7]), 7%; in assay [4] (setting [8]) it was 25%; in assay [4] (at 50.0 µM), 16.2%. The growth inhibition was 14% in assay [5] (setting [7]); 63% in assay [5] (setting [8]); 78.8% (active) in assay [5] (at 50.0 µM); 14% in assay [6] (setting [7]); 41% in assay [6] (setting [8]); 25% in assay [6] (at 50.0 µM).

For `CN(C)c1ccc(/C=C/c2ccnc3ccccc23)cc1`, the growth inhibition in assay [1] (setting [7]) is -6%; in assay [1] (setting [8]), 95% (active); in assay [1] (at 50.0 µM), 78.1% (active); in assay [2] (setting [7]), 0%; in assay [2] (setting [8]), 97% (active); in assay [2] (at 50.0 µM), 84.5% (active). Moreover, the growth inhibition is -1% in assay [3] (setting [7]); 97% (active) in assay [3] (setting [8]); 92.3% (active) in assay [3] (at 50.0 µM); -10% in assay [4] (setting [7]); 35% in assay [4] (setting [8]); -15.1% in assay [4] (at 50.0 µM). Also, the growth inhibition in assay [5] (setting [7]) is -1%; in assay [5] (setting [8]) it was 97% (active); in assay [5] (at 50.0 µM) it was 91.5% (active); in assay [6] (setting [7]), 19%; in assay [6] (setting [8]), 93% (active); in assay [6] (at 50.0 µM), 89.1% (active).

Regarding `O=C(O)c1cc2c(s1)C(=O)c1sccc1C2=O`, the growth inhibition in assay [1] (setting [7]) is 37%; in assay [1] (setting [8]), 75% (active); in assay [1] (at 50.0 µM) it was 71.5% (active); in assay [2] (setting [7]), 33%; in assay [2] (setting [8]), 69%; in assay [2] (at 50.0 µM), 57.6%. Also, the growth inhibition was 39% in assay [3] (setting [7]); 66% in assay [3] (setting [8]); 72% (active) in assay [3] (at 50.0 µM); 12% in assay [4] (setting [7]); 30% in assay [4] (setting [8]); 54.9% in assay [4] (at 50.0 µM). For the same molecule, the growth inhibition was 36% in assay [5] (setting [7]); 79% (active) in assay [5] (setting [8]); 71.2% (active) in assay [5] (at 50.0 µM); 39% in assay [6] (setting [7]); 79% (active) in assay [6] (setting [8]); 92.8% (active) in assay [6] (at 50.0 µM).

For `CN=C(N)N/N=C(\c1ccccc1)c1ccc(Br)cc1`, the growth inhibition in assay [1] (setting [7]) was 11%; in assay [1] (setting [8]) it was 51%; in assay [1] (at 50.0 µM) it was 46.4%; in assay [2] (setting [7]), 8%; in assay [2] (setting [8]), 39%; in assay [2] (at 50.0 µM), 71% (active). Moreover, the growth inhibition in assay [3] (setting [7]) was 13%; in assay [3] (setting [8]), 43%; in assay [3] (at 50.0 µM) it was 16.9%; in assay [4] (setting [7]), 18%; in assay [4] (setting [8]), 33%; in assay [4] (at 50.0 µM), 12.3%. Besides, the growth inhibition in assay [5] (setting [7]) was 5%; in assay [5] (setting [8]), 63%; in assay [5] (at 50.0 µM), 1.9%; in assay [6] (setting [7]), 10%; in assay [6] (setting [8]) it was 64%; in assay [6] (at 50.0 µM), -2.1%.

`O=C(OC12CC3CC(CC(C3)C1)C2)c1ccc(NCc2cc(O)ccc2O)cc1`: the growth inhibition was 39% in assay [1] (setting [7]); 94% (active) in assay [1] (setting [8]); 84.7% (active) in assay [1] (at 50.0 µM); 28% in assay [2] (setting [7]); 96% (active) in assay [2] (setting [8]); 88% (active) in assay [2] (at 50.0 µM). For the same molecule, the growth inhibition in assay [3] (setting [7]) is 39%; in assay [3] (setting [8]), 95% (active); in assay [3] (at 50.0 µM) it was 90.8% (active); in assay [4] (setting [7]), 17%; in assay [4] (setting [8]) it was 95% (active); in assay [4] (at 50.0 µM) it was 87.8% (active). In addition, the growth inhibition was 28% in assay [5] (setting [7]); 91% (active) in assay [5] (setting [8]); 89.8% (active) in assay [5] (at 50.0 µM); 32% in assay [6] (setting [7]); 94% (active) in assay [6] (setting [8]); 88.5% (active) in assay [6] (at 50.0 µM).

With `Nc1cccc2cccc([N+](=O)[O-])c12`, the growth inhibition in assay [1] (setting [7]) was -142%; in assay [1] (setting [8]) it was -39%; in assay [1] (at 50.0 µM) it was 10.8%; in assay [2] (setting [7]), -47%; in assay [2] (setting [8]) it was -40%; in assay [2] (at 50.0 µM), 11.4%. In addition, the growth inhibition is -52% in assay [3] (setting [7]); 1% in assay [3] (setting [8]); 16% in assay [3] (at 50.0 µM); -63% in assay [4] (setting [7]); -10% in assay [4] (setting [8]); 62% in assay [4] (at 50.0 µM). The growth inhibition in assay [5] (setting [7]) is -74%; in assay [5] (setting [8]), -86%; in assay [5] (at 50.0 µM), -19.9%; in assay [6] (setting [7]) it was -130%; in assay [6] (setting [8]), -68%; in assay [6] (at 50.0 µM), 21.4%.

With `C/C(=N/NC(N)=S)c1ccc(C)cc1`, the growth inhibition in assay [1] (setting [7]) was -4%; in assay [1] (setting [8]), 40%; in assay [1] (at 50.0 µM) it was 69%; in assay [2] (setting [7]), -4%; in assay [2] (setting [8]), 6%; in assay [2] (at 50.0 µM), 3.5%. In addition, the growth inhibition in assay [3] (setting [7]) is -5%; in assay [3] (setting [8]) it was 2%; in assay [3] (at 50.0 µM), 40.2%; in assay [4] (setting [7]), -11%; in assay [4] (setting [8]) it was -22%; in assay [4] (at 50.0 µM) it was 2.3%. The growth inhibition was -13% in assay [5] (setting [7]); -8% in assay [5] (setting [8]); 45% in assay [5] (at 50.0 µM); -4% in assay [6] (setting [7]); 20% in assay [6] (setting [8]); 66.1% in assay [6] (at 50.0 µM).

Consider `CC1C(c2ccccc2)OCCN1C(=S)Nc1ccc(S(=O)(=O)N2CCCCC2)cc1` (stereo not given), for which the growth inhibition in assay [1] (setting [7]) is 46%; in assay [1] (setting [8]) it was 86% (active); in assay [1] (at 50.0 µM) it was 85.4% (active); in assay [2] (setting [7]), 46%; in assay [2] (setting [8]) it was 84% (active); in assay [2] (at 50.0 µM), 89.2% (active). The growth inhibition is 65% in assay [3] (setting [7]); 97% (active) in assay [3] (setting [8]); 91.5% (active) in assay [3] (at 50.0 µM); 62% in assay [4] (setting [7]); 96% (active) in assay [4] (setting [8]); 89.7% (active) in assay [4] (at 50.0 µM). The growth inhibition was 73% (active) in assay [5] (setting [7]); 96% (active) in assay [5] (setting [8]); 90.1% (active) in assay [5] (at 50.0 µM); 43% in assay [6] (setting [7]); 88% (active) in assay [6] (setting [8]); 86.4% (active) in assay [6] (at 50.0 µM).

For `CC1(O)CCCCCC1`, the growth inhibition in assay [1] (setting [7]) was -13%; in assay [1] (setting [8]) it was 74% (active); in assay [1] (at 50.0 µM), 85% (active); in assay [2] (setting [7]), -29%; in assay [2] (setting [8]), 58%; in assay [2] (at 50.0 µM), 69.7%. For the same molecule, the growth inhibition in assay [3] (setting [7]) was -7%; in assay [3] (setting [8]), 54%; in assay [3] (at 50.0 µM), 88.2% (active); in assay [4] (setting [7]), 28%; in assay [4] (setting [8]) it was 68%; in assay [4] (at 50.0 µM), 77.7% (active). Moreover, the growth inhibition is 3% in assay [5] (setting [7]); 74% (active) in assay [5] (setting [8]); 84.2% (active) in assay [5] (at 50.0 µM); 16% in assay [6] (setting [7]); 91% (active) in assay [6] (setting [8]); 71.1% (active) in assay [6] (at 50.0 µM).
